{"source": "PubChem BioAssay AID2284066", "about": "(EPA ToxCast)", "note": "Calls of active or inactive are those of the source. The calls were made as follows: active = hit-call score of the fitted dose curve at least 0.9, where 1 is the maximum; inactive = score below 0.9.", "data": [{"target": "Tyrosine-protein kinase Fyn (Homo sapiens) (UniProt P06241)", "sequence (P06241 whole entry, looked up)": "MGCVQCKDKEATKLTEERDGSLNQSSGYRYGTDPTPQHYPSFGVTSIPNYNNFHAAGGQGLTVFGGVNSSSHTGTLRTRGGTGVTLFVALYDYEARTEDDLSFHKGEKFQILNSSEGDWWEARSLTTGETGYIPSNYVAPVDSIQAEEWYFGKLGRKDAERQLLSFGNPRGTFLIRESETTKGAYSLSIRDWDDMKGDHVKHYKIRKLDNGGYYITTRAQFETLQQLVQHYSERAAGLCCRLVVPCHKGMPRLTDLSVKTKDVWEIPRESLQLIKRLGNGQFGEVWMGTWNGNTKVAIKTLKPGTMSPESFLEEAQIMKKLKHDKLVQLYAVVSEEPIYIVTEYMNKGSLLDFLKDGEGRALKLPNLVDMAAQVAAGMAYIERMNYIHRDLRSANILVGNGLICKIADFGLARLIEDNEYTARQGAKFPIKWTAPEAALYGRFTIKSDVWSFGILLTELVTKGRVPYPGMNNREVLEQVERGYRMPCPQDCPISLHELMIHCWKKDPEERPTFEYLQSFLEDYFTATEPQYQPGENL", "assay": "ERF_FR_ENZ_hFYN: Eurofins (ERF) Enzymatic Radiometric [Km ATP] KinaseProfiler LeadHunter Assay for human Fyn Tyrosine Kinase", "protocol": "ERF_FR_ENZ_hFYN is a biochemical, single-readout assay that uses extracted gene-proteins in a cell-free assay. Measurements were taken 1 hour after chemical dosing in a 96-well plate. See Fyn Human TK Kinase Enzymatic HTRF Assay [Km ATP], Cerep.ERF_FR_ENZ_hFYN is an assay component calculated from the ERF_FR_ENZ_hFYN assay. It is designed to measure enzyme activity using a type of enzyme reporter as detected by fluorescence intensity with HTRF technology.Data from the assay component ERF_FR_ENZ_hFYN was analyzed at the assay endpoint, ERF_FR_ENZ_hFYN, in the positive analysis fitting direction relative to DMSO as the negative control and baseline of activity. Using a type of enzyme reporter, loss-of-signal activity can be used to understand changes in enzymatic activity as they relate to gene FYN. To generalize the intended target to other relatable targets, this assay endpoint is annotated to the kinase intended target family, where the subfamily is non-receptor tyrosine […].\nFyn (h) is incubated with 50 mM Tris pH 7.5, 0.1 mM EGTA, 0.1 mM Na3VO4, 250 uM […] (Cdc2 peptide), 10 mM MgAcetate and [gamma-33P]-ATP (specific activity and concentration as required). The reaction is initiated by the addition of the Mg/ATP mix. After incubation for 40 minutes at room temperature, the reaction is stopped by the addition of phosphoric acid to a concentration of 0.5%. […]", "values": [{"compound": "O=C(/C=C/c1ccc(O)cc1)CC(=O)/C=C/c1ccc(O)cc1", "AC50": "0.992 µM (active)"}]}]}
